Test results published in PubChem BioAssay.
Records with an inconclusive call do not appear. The source made the active and inactive calls.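 The calls were made as follows, unless noted: active = normalized viability below 100% at a tested concentration; inactive = the rest.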

Tests used:
[1] = growth inhibition of DIPG glioma cells, dose response, cell-based, SU-DIPG-XVII, MIPE5.0, CellTiter-Glo, qHTS (AID 1347060; cut-off not given, nearly all actives have AC50 up to about 26 µM;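 as to AC50: cells exposed to compound for 48 hours before viability readout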); conditions: SU-DIPG-XVII viability, CellTiter-Glo ATP luminescence
[2] = JHH-DIPG-1 glioma cell viability, MIPE5.0 library, CellTiter-Glo luminescence, qHTS (AID 1347067; cut-off not given, nearly all actives have AC50 up to about 26 µM;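 also: cells exposed to compound for 48 hours before readout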); conditions: JHH-DIPG-1 glioma viability, CellTiter-Glo ATP luminescence
[3] = SU-DIPG-XXV glioma cell viability, MIPE5.0 library, qHTS (AID 1347068; cut-off not given, nearly all actives have IC50 up to about 30 µM;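 as to IC50: cells exposed to compound for 48 hours before viability readout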)
[4] = ovarian cancer cell viability with rucaparib, profiling panel, oncology-focused library, rucaparib conditional (AID 1508598); conditions: patient-derived ovarian cancer cells, CellTiter-Glo viability, 144 h, stronger effect = lower value
[5] = liver-stage malaria parasite growth inhibition, primary screen, cell-based, HepG2, luciferase luminescence, HepG2 viability (AID 624349; in the data active = parasite load remaining mostly below about 12%, no sharp cut-off; inactive = mostly above about 10%;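 also: 100% = mean of DMSO negative control wells on the same plate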); conditions: P. berghei liver stage in HepG2, luciferase luminescence, concentration not given here; parasite load remaining: stronger effect = lower value; viability: measured here: HepG2 viability without parasites

Cc1cc(CS(=O)(=O)c2ccccc2)cc(OCc2ccc(CN3CCC[C@@H]3CO)cc2)c1
inactive: outcome [2] | outcome [3] | viability ([4]; at 0.000305 µM, OCI-C5x cells, with rucaparib 10 µM, 100% = cells with rucaparib alone) 111% | viability ([4]; at 0.000305 µM, OCI-C5x cells, without rucaparib) 109% | viability ([4]; at 0.000305 µM, OCI-P5x cells, without rucaparib) 106% | viability ([4]; at 0.00122 µM, OCI-C5x cells, with rucaparib 10 µM, 100% = cells with rucaparib alone) 113% | viability ([4]; at 0.00122 µM, OCI-C5x cells, without rucaparib) 120% | viability ([4]; at 0.00122 µM, OCI-P5x cells, with rucaparib 20 µM, 100% = cells with rucaparib alone) 103% | viability ([4]; at 0.00122 µM, OCI-P5x cells, without rucaparib) 108% | viability ([4]; at 0.00488 µM, OCI-C5x cells, with rucaparib 10 µM, 100% = cells with rucaparib alone) 111% | viability ([4]; at 0.00488 µM, OCI-C5x cells, without rucaparib) 127% | viability ([4]; at 0.00488 µM, OCI-P5x cells, without rucaparib) 107% | viability ([4]; at 0.0195 µM, OCI-C5x cells, with rucaparib 10 µM, 100% = cells with rucaparib alone) 116% | viability ([4]; at 0.0195 µM, OCI-C5x cells, without rucaparib) 116% | viability ([4]; at 0.0195 µM, OCI-P5x cells, with rucaparib 20 µM, 100% = cells with rucaparib alone) 107% | viability ([4]; at 0.0195 µM, OCI-P5x cells, without rucaparib) 103% | viability ([4]; at 0.0781 µM, OCI-C5x cells, with rucaparib 10 µM, 100% = cells with rucaparib alone) 123% | viability ([4]; at 0.0781 µM, OCI-C5x cells, without rucaparib) 125% | viability ([4]; at 0.0781 µM, OCI-P5x cells, without rucaparib) 108% | viability ([4]; at 0.313 µM, OCI-C5x cells, with rucaparib 10 µM, 100% = cells with rucaparib alone) 116% | viability ([4]; at 0.313 µM, OCI-C5x cells, without rucaparib) 111% | viability ([4]; at 0.313 µM, OCI-P5x cells, with rucaparib 20 µM, 100% = cells with rucaparib alone) 106% | viability ([4]; at 0.313 µM, OCI-P5x cells, without rucaparib) 109% | viability ([4]; at 1.25 µM, OCI-C5x cells, with rucaparib 10 µM, 100% = cells with rucaparib alone) 117% | viability ([4]; at 1.25 µM, OCI-C5x cells, without rucaparib) 123% | viability ([4]; at 1.25 µM, OCI-P5x cells, without rucaparib) 105% | viability ([4]; at 5 µM, OCI-C5x cells, with rucaparib 10 µM, 100% = cells with rucaparib alone) 127% | viability ([4]; at 5 µM, OCI-C5x cells, without rucaparib) 122%
active: AC50 [1] 26.3 µM | viability ([4]; at 0.000305 µM, OCI-P5x cells, with rucaparib 20 µM, 100% = cells with rucaparib alone) 97% | viability ([4]; at 0.00488 µM, OCI-P5x cells, with rucaparib 20 µM, 100% = cells with rucaparib alone) 99.4% | viability ([4]; at 0.0781 µM, OCI-P5x cells, with rucaparib 20 µM, 100% = cells with rucaparib alone) 99.2% | viability ([4]; at 1.25 µM, OCI-P5x cells, with rucaparib 20 µM, 100% = cells with rucaparib alone) 99.2% | viability ([4]; at 5 µM, OCI-P5x cells, with rucaparib 20 µM, 100% = cells with rucaparib alone) 95.9% | viability ([4]; at 5 µM, OCI-P5x cells, without rucaparib) 99.8%

N#Cc1cc2cc(CN3CCC(Nc4ncnc5sc(CC(F)(F)F)cc45)CC3)c(O)cc2n1Cc1cn[nH]c1
active: AC50 [1] 29.5 µM | IC50 [3] 20.9 µM

CC(C)n1cnc2c(NCCCCCCNC(=O)OC(C)(C)C)nc(NCCO)nc21
active: AC50 [1] 23.5 µM | AC50 [2] 18.6 µM
inactive: parasite load remaining [5] 47.6%
102%: viability [5]

CC[C@H](C)[C@@H]([C@@H](CC(=O)N1CCC[C@H]1[C@H](OC)[C@@H](C)C(=O)N[C@@H](Cc1ccccc1)c1nccs1)OC)N(C)C(=O)[C@@H](NC(=O)[C@H](C(C)C)N(C)C)C(C)C
active: IC50 [3] 0.00417 µM
inactive: outcome [1]

NS(=O)(=O)c1ccc(Cc2c(-c3cccc(-c4ccccc4)c3)nn(-c3nc(C(=O)O)cs3)c2CC2CC2)cc1
inactive: outcome [3]
active: AC50 [1] 23.5 µM | AC50 [2] 20.9 µM

CC(C)(O)CNc1ncc(-c2ccnc(Nc3ccncc3)n2)c(CC2CC2)n1
active: AC50 [1] 16.6 µM | AC50 [2] 16.6 µM | IC50 [3] 23.5 µM

CCS(=O)(=O)N1CCC(C(C)n2c(C)c(C(=O)NCc3c(OC)cc(C)[nH]c3=O)c3ccccc32)CC1 (configuration not stated)
inactive: outcome [1] | outcome [2] | outcome [3]
